Active and inactive are the calls of the source.
Tests used:
[1] = binders of probe aFSTL3 on microarray, primary screen, stem cell growth factor project, biochemical, small-molecule microarray, fluorescence 635/667 (AID 1064); conditions: higher = more signal;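 further: measures binding of the biotinylated anti-FSTL3 antibody to printed compounds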
[2] = binders from COS7 lysate, DM2A8 probe, primary screen, torsin A project, cell lysate, small-molecule microarray, fluorescence 635/667 (AID 1065); conditions: higher = more signal, COS7 lysate expressing mutant human TOR1A
[3] = binders of probe aFGF2 on microarray, primary screen, stem cell growth factor project, biochemical, small-molecule microarray, fluorescence 635/667 (AID 1067); conditions: higher = more signal;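 further: measures binding of biotinylated aFGF2 protein to printed compounds on slides; z-score merges feature fluorescence and signal-to-noise across triplicate slides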
[4] = binders of probe aFGF10 on microarray, primary screen, stem cell growth factor project, biochemical, small-molecule microarray, fluorescence 635/667 (AID 1071); conditions: higher = more signal;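 further: score merges 667 nm spot intensity and signal to noise from triplicate slides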
[5] = target: Neurogenic locus notch homolog protein 2 (Homo sapiens) (UniProt Q04721); assay: Notch2 binders on small-molecule microarrays, primary screen, biochemical, small-molecule microarray, 635 nm fluorescence, stem cell growth factors (AID 1073); conditions: Notch2 binding, higher = more signal
Chain of Neurogenic locus notch homolog protein 2 (Homo sapiens) (Q04721 whole entry, looked up, canonical isoform): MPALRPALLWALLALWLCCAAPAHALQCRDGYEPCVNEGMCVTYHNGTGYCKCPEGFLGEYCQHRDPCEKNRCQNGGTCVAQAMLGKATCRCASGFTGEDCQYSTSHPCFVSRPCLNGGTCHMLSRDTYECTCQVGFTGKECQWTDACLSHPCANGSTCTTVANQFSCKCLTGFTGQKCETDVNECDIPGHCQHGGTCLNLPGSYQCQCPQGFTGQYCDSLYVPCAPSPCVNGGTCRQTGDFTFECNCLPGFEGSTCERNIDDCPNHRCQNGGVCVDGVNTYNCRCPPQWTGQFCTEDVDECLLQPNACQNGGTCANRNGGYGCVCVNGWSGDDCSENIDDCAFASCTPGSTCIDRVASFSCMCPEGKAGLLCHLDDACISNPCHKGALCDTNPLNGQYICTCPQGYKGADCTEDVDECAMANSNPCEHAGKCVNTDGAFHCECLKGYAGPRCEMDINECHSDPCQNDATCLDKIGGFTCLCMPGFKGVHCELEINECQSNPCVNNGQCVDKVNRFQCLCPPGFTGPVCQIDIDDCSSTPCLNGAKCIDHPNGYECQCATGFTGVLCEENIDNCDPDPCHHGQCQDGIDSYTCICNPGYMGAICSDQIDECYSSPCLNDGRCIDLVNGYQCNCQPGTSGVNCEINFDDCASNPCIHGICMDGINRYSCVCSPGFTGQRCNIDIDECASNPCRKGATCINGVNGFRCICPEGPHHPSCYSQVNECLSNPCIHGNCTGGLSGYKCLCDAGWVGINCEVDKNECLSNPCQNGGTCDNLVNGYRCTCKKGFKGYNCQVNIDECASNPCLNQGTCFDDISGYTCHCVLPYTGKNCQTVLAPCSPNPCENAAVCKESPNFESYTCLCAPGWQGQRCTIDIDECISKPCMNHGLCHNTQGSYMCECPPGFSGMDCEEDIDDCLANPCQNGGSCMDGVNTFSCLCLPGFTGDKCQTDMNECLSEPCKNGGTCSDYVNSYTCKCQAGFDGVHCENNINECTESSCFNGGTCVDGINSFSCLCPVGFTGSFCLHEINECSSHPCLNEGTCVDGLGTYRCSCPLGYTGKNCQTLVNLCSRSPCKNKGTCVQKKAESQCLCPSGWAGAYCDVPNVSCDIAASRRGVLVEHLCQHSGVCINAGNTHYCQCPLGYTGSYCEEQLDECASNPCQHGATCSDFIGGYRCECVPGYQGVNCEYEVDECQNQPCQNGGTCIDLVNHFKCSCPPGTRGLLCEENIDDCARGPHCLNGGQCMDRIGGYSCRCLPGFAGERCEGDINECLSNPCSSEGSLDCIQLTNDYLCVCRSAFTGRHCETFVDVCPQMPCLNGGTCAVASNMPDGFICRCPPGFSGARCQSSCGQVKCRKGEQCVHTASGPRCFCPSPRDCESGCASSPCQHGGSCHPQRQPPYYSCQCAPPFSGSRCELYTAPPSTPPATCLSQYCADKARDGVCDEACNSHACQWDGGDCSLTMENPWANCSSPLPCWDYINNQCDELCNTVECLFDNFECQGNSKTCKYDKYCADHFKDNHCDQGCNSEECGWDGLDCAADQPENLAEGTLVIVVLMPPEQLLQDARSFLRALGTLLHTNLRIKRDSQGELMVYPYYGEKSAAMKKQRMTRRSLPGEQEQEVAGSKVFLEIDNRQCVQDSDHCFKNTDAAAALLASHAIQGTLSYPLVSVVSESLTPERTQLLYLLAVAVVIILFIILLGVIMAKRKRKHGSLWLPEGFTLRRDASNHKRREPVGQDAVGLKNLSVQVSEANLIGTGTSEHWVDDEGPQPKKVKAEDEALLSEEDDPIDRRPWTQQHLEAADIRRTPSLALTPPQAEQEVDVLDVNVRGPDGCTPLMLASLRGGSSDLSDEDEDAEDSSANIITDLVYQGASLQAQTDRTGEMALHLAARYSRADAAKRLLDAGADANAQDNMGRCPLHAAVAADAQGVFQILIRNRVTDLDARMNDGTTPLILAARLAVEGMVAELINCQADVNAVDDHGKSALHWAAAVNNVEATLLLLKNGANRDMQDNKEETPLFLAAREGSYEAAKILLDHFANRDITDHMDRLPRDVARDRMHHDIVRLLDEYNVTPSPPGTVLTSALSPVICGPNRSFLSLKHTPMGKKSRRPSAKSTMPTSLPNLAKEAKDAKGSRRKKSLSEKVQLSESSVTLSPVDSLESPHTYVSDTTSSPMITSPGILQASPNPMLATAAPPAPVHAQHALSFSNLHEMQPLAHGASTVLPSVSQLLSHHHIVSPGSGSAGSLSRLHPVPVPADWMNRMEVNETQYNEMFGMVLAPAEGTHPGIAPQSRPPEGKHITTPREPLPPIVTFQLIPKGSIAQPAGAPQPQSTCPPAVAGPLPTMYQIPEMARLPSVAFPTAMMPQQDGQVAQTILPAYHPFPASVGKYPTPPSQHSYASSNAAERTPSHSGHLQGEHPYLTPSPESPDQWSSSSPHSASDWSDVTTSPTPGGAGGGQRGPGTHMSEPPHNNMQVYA

[6] = target: Pro-neuregulin-1, membrane-bound isoform (Homo sapiens) (UniProt Q02297); assay: NRG1 binders on small-molecule microarrays, primary screen, psychiatric disease protein project, biochemical, small-molecule microarray, fluorescence 635/667 (AID 1075); conditions: NRG1 binding, 635 nm fluorescence, higher = more signal;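 further: score combines 667 nm spot fluorescence with signal to noise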
Chain of Pro-neuregulin-1, membrane-bound isoform (Homo sapiens) (Q02297 whole entry, looked up, the tested form may be a part, canonical isoform): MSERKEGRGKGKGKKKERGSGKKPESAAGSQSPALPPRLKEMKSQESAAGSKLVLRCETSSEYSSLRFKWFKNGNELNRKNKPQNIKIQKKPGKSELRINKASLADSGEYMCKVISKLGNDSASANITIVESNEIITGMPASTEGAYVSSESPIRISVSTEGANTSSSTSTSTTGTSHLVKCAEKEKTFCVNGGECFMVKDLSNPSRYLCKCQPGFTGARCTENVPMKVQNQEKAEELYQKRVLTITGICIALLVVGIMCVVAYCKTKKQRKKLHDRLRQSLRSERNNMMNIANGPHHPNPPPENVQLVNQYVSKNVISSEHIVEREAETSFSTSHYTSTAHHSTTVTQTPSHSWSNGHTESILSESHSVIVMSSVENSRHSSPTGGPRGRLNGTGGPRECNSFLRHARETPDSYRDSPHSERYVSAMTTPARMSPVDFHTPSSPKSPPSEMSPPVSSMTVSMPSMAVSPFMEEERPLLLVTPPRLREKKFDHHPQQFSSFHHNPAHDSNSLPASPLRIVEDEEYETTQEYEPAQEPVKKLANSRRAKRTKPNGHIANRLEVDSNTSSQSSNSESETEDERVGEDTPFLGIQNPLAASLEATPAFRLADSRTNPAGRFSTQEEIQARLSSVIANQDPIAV

[7] = tested on: Neuregulin-1 EGF-like domain; assay: binders of neuregulin-1 EGF-like domain, primary screen, biochemical, small-molecule microarray, 635 nm fluorescence (AID 1081); conditions: small-molecule microarray binding, higher = more signal;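 further: binding of the protein to compounds printed on small-molecule microarray slides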
[8] = FRG1 promoter luciferase signal modulators, primary screen, FRG1 inhibition for FSHD, cell-based, C2C12 myotubes, firefly/Renilla luciferase, luminescence (AID 1084); conditions: higher = more signal, called active from +8 up or from −8 down
[9] = binders of probe aFST on microarray, primary screen, stem cell growth factor project, biochemical, small-molecule microarray, fluorescence 635/667 (AID 1086); conditions: higher = more signal;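 further: score merges 667 nm fluorescence with signal-to-noise of each printed compound spot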
[10] = binders of probe aHhip on microarray, primary screen, stem cell growth factor project, biochemical, small-molecule microarray, fluorescence 635/667 (AID 1087); conditions: higher = more signal;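 further: score merges spot fluorescence at 667nm with spot signal to noise ratio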

SMILES | composite z-score [1] | composite z-score [2] | composite z-score [3] | composite z-score [4] | composite z-score [5] | composite z-score [6] | composite z-score [7] | z-score [8] | composite z-score [9] | composite z-score [10]
C=CCN1C(=O)[C@@]2(O[C@@H](CCn3cc([C@H](O)c4ccccc4)nn3)[C@H]([Si](C)(C)c3ccc(OC)cc3)[C@H]2C)c2cc(N3C(=O)c4cccc5cccc3c45)ccc21 | 0.241 | -0.477 | -0.151 | -0.215 | -0.902 | 0.548 | 0.482 | -1.04 (inactive) | -0.365 | -0.271
[N-]=[N+]=Nc1ccccc1C[C@]1(C(=O)N2CCOCC2)N=C(c2ccc(OCCCO)cc2)O[C@H]1c1ccccc1N=[N+]=[N-] | -0.214 | 1.05 | 0.119 | 0.499 | 1.5 | 1.68 | 1.36 | -2.32 (inactive) | 1.53 | -0.0237
COC(=O)[C@@]1(Cc2ccccc2)N=C(c2ccc(OCCCO)cc2)O[C@H]1c1ccccc1CN=[N+]=[N-] | 0.261 | 0.0296 | -0.0529 | 0.0585 | 0.33 | 1.02 | 0.666 | -2.6 (inactive) | 0.226 | -0.41
O=C1C[C@@](C(=O)NC2CC2)(c2ccc([N+](=O)[O-])cc2)[C@@H](c2ccc(CO)cc2)N1C1CCCCC1 | -0.281 | 0.286 | 0.0626 | 0.907 | 0.804 | 1.81 | 1.3 | -0.534 (inactive) | 0.832 | 0.164
CC(C)C(CO)N1C(=O)[C@@H]2C3C(=O)OCCC/C=C\[C@H]3OC23C=CCN(Cc2ccccc2)C(=O)[C@@H]13 (stereo not given in full) | 0.598 | -0.217 | -0.0744 | 0.648 | -0.376 | 1.43 | 1.58 | 0.597 (inactive) | -0.406 | -0.134
CCCNC(=O)[C@@]1(c2ccc([N+](=O)[O-])cc2)CC(=O)N(C(C)C)[C@@H]1c1ccc(CO)cc1 | 0.829 | -0.22 | -0.111 | -0.904 | -1.73 | 0.0532 | 0.843 | -0.558 (inactive) | -1.14 | -0.0618
CC(C)C[C@@H]1NC(=O)[C@@]23C(=O)N[C@@H](Cc4ccccc4)C2[C@H](C)[C@@]2(C)O[C@H]2C3/C=C/C/C=C\CNC(=O)CNC1=O (stereo not given in full) | -0.351 | 0.0664 | -0.13 | 0.573 | 0.0474 | 0.458 | 0.325 | -0.866 (inactive) | -0.175 | -0.48
CCCC#C[Si](O[C@H](CC)c1cn(Cc2ccccc2)nn1)(C(C)C)C(C)C | -0.0658 | 0.0418 | 0.0252 | 0.435 | 0.734 | 0.53 | 1.02 | 0.403 (inactive) | 0.278 | -0.166
COc1cc(C(O)C2C=CC3C(=O)N(c4ccccc4)C(=O)C3N2Nc2ccccc2F)cc(OC)c1OC (stereo not given) | -0.0643 | 0.155 | 0.0253 | 0.935 | 1.64 | 1.93 | 1.29 | 1.26 (inactive) | 0.612 | 0.252
O=C1O[C@@H](c2ccccc2)[C@@H](c2ccccc2)N2[C@@H](c3ccccc3OCCO)[C@]3(C(=O)Nc4ccc(C#CCCO)cc43)[C@@H](C(=O)NC[C@H](O)c3ccccc3)[C@H]12 | 0.13 | 1.2 | 0.277 | 0.0012 | 0.381 | 1.63 | 1.36 | -2.14 (inactive) | 0.372 | 0.192

— PubChem BioAssay
